Reference: PubChem BioAssay (EPA / NIEHS)
Where “and” joins values, the source holds several entries; their conditions need not be identical. Identical values can stand only once. Some structures have more than one record in an assay (separate samples or runs), and their calls can disagree. Calls of active or inactive are those of the source. The calls were made as follows: active = hit-call score of the fitted dose curve at least 0.9, where 1 is the maximum; inactive = score below 0.9.

The compounds below were run against X-box-binding protein 1 (Homo sapiens) (UniProt P17861) (assay: ATG_Xbp1_CIS: Attagene CIS-FACTORIAL HepG2 Assay for human X-box Binding Protein 1 (XBP1) (AID 2282972)). Conditions: HepG2 XBP1 cis-element reporter, Attagene multiplex; actives raise or lower the signal.
Chain of X-box-binding protein 1 (Homo sapiens) (P17861 whole entry, looked up, the tested form may be a part): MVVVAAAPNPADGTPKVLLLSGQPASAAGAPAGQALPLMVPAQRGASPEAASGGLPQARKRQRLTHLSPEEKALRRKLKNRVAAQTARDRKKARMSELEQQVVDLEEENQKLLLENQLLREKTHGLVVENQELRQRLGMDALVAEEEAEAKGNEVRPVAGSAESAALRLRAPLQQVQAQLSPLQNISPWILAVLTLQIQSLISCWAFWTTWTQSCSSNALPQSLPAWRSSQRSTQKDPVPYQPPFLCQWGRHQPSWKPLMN
Method in brief: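 Fluorescence-labelled cDNA fragments from reporter transcripts, separated by capillary electrophoresis, give the signal. Source: HepG2 cells transfected with promoter-driven reporter units, harvested 24 h post-dose. DMSO served as reference for bidirectional curve fitting.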
In the case of `O=c1c(-c2ccc(O)cc2)coc2cc(O)ccc12`, the outcome is reported as “inactive”.
For `Cc1ccc(S(=O)(=O)O)c(C)c1`, the outcome was “inactive”.
`CCCCOCCO` was tested, and the outcome was “inactive”.
With `C=C(C)C(=O)OCCC(F)(F)C(F)(F)C(F)(F)C(F)(F)C(F)(F)C(F)(F)F` the outcome was “inactive”.
In the case of `C[C@@H]1C[C@H]2[C@@H]3CCC4=CC(=O)C=C[C@]4(C)[C@@]3(F)[C@@H](O)C[C@]2(C)[C@@]1(O)C(=O)COP(=O)(O)O`, the outcome is reported as “inactive”.
For `COc1cc(CCC(=O)CC(=O)CCc2ccc(O)c(OC)c2)ccc1O`, the outcome was “inactive”.
`FC(F)(I)C(F)(F)C(F)(F)C(F)(F)C(F)(F)C(F)(F)I` was tested, and the outcome was “inactive”.
`CCCCCCCCOC(=O)CCCCCCCCC(=O)OCCCCCCCC` was tested, and the outcome was “inactive”.
`CCc1ccc(CCOc2ccc(CC3SC(=O)NC3=O)cc2)nc1` (stereo unspecified) was tested, and the outcome was “inactive”.
With `Nc1cccc2c(N)cccc12` the outcome was “inactive”.
For `CC(O)C(=O)O` (stereo unspecified), the outcome was “inactive”.
In the case of `O=C(O)c1ccccc1C(c1ccc(O)cc1)c1ccc(O)cc1`, the outcome is reported as “inactive”.
`CN1CCN(c2ccccc2/C=C2\SCCN(c3ccc(Cl)c(Cl)c3)C2=O)CC1` was tested, and the outcome was “inactive”.
In the case of `CCC(C)(C)C1CCC(O)CC1` (stereo unspecified), the outcome is reported as “inactive”.
With `CN1CCC[C@H]1c1cccnc1` the outcome was “inactive”.
With `CCCCCCCCCCCCCCCS(=O)(=O)Oc1ccccc1` the outcome was “inactive”.
In the case of `CCCCCCCCCCCCc1ccccc1S(=O)(=O)O`, the outcome is reported as “inactive”.
For `CCCCCCCC(=O)O`, the outcome was “inactive”.
In the case of `CC[C@H](c1ccc(O)cc1)[C@@H](CC)c1ccc(O)cc1`, the outcome is reported as “inactive”.
With `CCCCC[C@H](O)CC(=O)CCc1ccc(O)c(OC)c1` the outcome was “inactive”.
For `CC(C)(C)c1cc(C(C)(C)C)c(O)c(C(C)(C)C)c1`, the AC50 was 20.3 µM (active) and the outcome was “inactive”.
In the case of `CCCOC(=O)c1ccc(O)cc1`, the AC50 is reported as 73.5 µM (active) and the outcome is reported as “inactive”.
With `CCC(=C(c1ccc(O)cc1)c1ccc(OCCN(C)C)cc1)c1ccccc1` the AC50 was 11.2 µM (active) and 2.37 µM (active) and the outcome was “inactive”.
`CC[C@H](C)[C@@H](C(=O)O)n1sc2ccccc2c1=O` was tested, and the outcome was “inactive”.
`O=C(O)Cc1cc(I)c(Oc2cc(I)c(O)c(I)c2)c(I)c1` was tested, and the AC50 was 34.1 µM (active) and the outcome was “inactive”.
For `O=C1OC2(c3ccccc31)c1cc(Br)c(O)c(Br)c1Oc1c2cc(Br)c(O)c1Br`, the AC50 was 66.7 µM (active) and the outcome was “inactive”.
With `c1ccc2cc3c(ccc4ccccc43)cc2c1` the outcome was “inactive”.
With `ClC1=C(Cl)C(Cl)(Cl)C(Cl)=C1Cl` the AC50 was 13.4 µM (active) and 7.05 µM (active).
With `c1ccc2c(c1)ccc1ccccc12` the outcome was “inactive”.
For `NCC(F)(F)C(F)(F)C(F)(F)C(F)(F)C(F)(F)C(F)(F)C(F)(F)F`, the outcome was “inactive”.
With `CCCCCCC(=O)O` the outcome was “inactive”.
In the case of `CCOC(=O)CC(O)(CC(=O)OCC)C(=O)OCC`, the outcome is reported as “inactive”.
For `OCCC(F)(F)C(F)(F)C(F)(F)C(F)(F)C(F)(F)C(F)(F)F`, the AC50 was 134 µM (active) and the outcome was “inactive”.
`CC#C[C@]1(O)CC[C@H]2[C@@H]3CCC4=CC(=O)CCC4=C3[C@@H](c3ccc(N(C)C)cc3)C[C@@]21C` was tested, and the AC50 was 35.7 µM (active) [middle of 4 runs].
`OCCC(F)(F)C(F)(F)C(F)(F)C(F)(F)C(F)(F)C(F)(F)C(F)(F)C(F)(F)F` was tested, and the AC50 was 48.2 µM (active) and 112 µM (active).
